aSyn UTR act = Activators working through SNCA 5'UTR binding (MLPCN); AID 1814; activity score, % (tested at 7.5 µM), hits read low; alpha-synuclein 5'UTR reporter, activators screen; 7.1% of 300,000 active; in the data active means activity score below about -60%
Large screens that a line does not name were inactive. These entries were drawn from the full list.

Cc1ccc(NC(=O)c2ccc(NCCCN3CCC(C)CC3)c([N+](=O)[O-])c2)c(C)c1	aSyn UTR act -63.2
O=C(CCNc1cc(Cl)cc(Cl)c1)c1cccs1	aSyn UTR act -94
CCCCCCCCCCn1ccc(=N)cc1	none
COc1cccc(-c2noc(C3CCCN(C(=O)c4ccccc4OC)C3)n2)c1 (stereo not given)	aSyn UTR act -85
O=C(c1cccs1)N1CCN(c2nc3ccccc3s2)CC1	aSyn UTR act -66
Cc1c(-c2nc(N)nc(Nc3ccccc3F)n2)oc2ccccc12	aSyn UTR act -178.3
COC(=O)c1c(NC(=O)COc2ccc(Cl)cc2)sc2c1CC(C)(C)NC2(C)C	none
Cc1cc(C(=O)CSc2n[nH]c(N)n2)c(C)n1-c1ccccc1	aSyn UTR act -111.0
CCCc1cc(=O)n2[nH]c(-c3cccc(Br)c3)cc2n1	aSyn UTR act -180.6
Cc1oc2c(c1C(=O)NCc1cccnc1)C(=O)c1ccccc1C2=O	none
CC(=O)c1sc(Nc2cccc(C)c2)nc1C	aSyn UTR act -165
O=[N+]([O-])c1ccc(O)c(/C=N/n2cnc3ccccc32)c1	aSyn UTR act -67
COc1cc(OC)cc(-c2nc(-c3cccs3)no2)c1	aSyn UTR act -139.3
CCc1ccc(CCC(=O)Nc2ccc(Cl)cc2)o1	aSyn UTR act -66.8
CCCC(=O)Nc1nnc(/C=C/c2ccc(OC)cc2)s1	aSyn UTR act -106.6
Cc1cccc(-n2[nH]c3c4c(ccc3c2=O)C(=O)c2ccccc2C4=O)c1	aSyn UTR act -62
COc1ccc(NC(=O)Nc2nnc(-c3ccccc3F)s2)cc1	aSyn UTR act -134
O=C(Nc1ccc(F)c(Cl)c1)c1ccc2c(c1)OCO2	aSyn UTR act -211
O=C(Nc1ccc(Cl)c(Cl)c1)c1cccnc1	aSyn UTR act -102
CCC(=O)Nc1cccc(C(=O)/C=C/c2ccccc2)c1	aSyn UTR act -208
CC(C)c1ccc(NC(=O)CSc2ncccc2C(=O)Oc2cccc([N+](=O)[O-])c2)cc1	aSyn UTR act -115.0
C/C(=N\Nc1cccc(Cl)c1)c1ccncc1	aSyn UTR act -117
C=CCSC1=NNC(c2ccc(C(C)(C)C)cc2)=NN1	aSyn UTR act -89.5
Cc1ccc(C(=O)Nc2ccc(N3CCOCC3)cc2)cc1	aSyn UTR act -95
CC(Cc1ccccc1)C(=O)NCc1nc2ccccc2s1 (stereo not given)	aSyn UTR act -75
CCOc1ccc(N2C(=O)/C(=C/c3ccccc3)N=C2SC)cc1	aSyn UTR act -89.0
O=C(Cc1ccccc1[N+](=O)[O-])Nc1ccc2c(c1)OCCO2	aSyn UTR act -100
COc1ccc2cc(C(=O)C3CCCN(C(=O)CCc4cnn(C)c4)C3)ccc2c1 (stereo not given)	aSyn UTR act -82
O=C(CCCN1CCOCC1)c1ccc2c(c1)OCCO2	aSyn UTR act -80.7
CCCCCCCCOC(=O)c1c(CSC(=N)N)n(C)c2cc(Br)c(OC(C)=O)cc12	none
Cc1nc2sc(-c3ccccc3)cc2c(=O)n1/N=C/N(C)C	aSyn UTR act -156
COc1ccccc1NC(=O)C/C(C)=N/NC(=O)c1ccccn1	aSyn UTR act -102.7
COc1cccc(NC(=O)COc2cc(O)c3c(c2)OC(C)(C)CC3=O)c1	aSyn UTR act -87
C=CCN1/C(=C2/SC(=S)N(C)C2=O)Sc2ccccc21	aSyn UTR act -65
Cc1ccc(NC(=O)c2ccc3ncsc3c2)cc1S(=O)(=O)N(C)C	aSyn UTR act -148
COc1ccccc1/C=N/N(C(C)=O)c1nc(-c2ccc(F)cc2)cs1	aSyn UTR act -121.2
Cc1ccccc1NCC(=O)N/N=C/C(Br)=C/c1ccccc1	aSyn UTR act -66
COc1cc2sc3ccc(-c4ccc(N(C)C)nc4)cc3c(=O)c2cc1OC	aSyn UTR act -141
Cc1cc(C)c2c(N)c(C(=O)Nc3ccccc3Cl)sc2n1	aSyn UTR act -105
O=C(Nc1ccccn1)c1ccc(S(=O)(=O)N2CCCCC2)cc1	aSyn UTR act -121
CC(=O)Nc1cc2nn(-c3ccccc3)nc2cc1Cl	aSyn UTR act -123
O=[N+]([O-])c1ccc(-n2cc(-c3ccccc3)nn2)cc1	aSyn UTR act -80
CN1CCc2c(sc(/N=C/c3c[nH]c4ccccc34)c2C#N)C1	aSyn UTR act -68
CN(/N=C/c1cccnc1)c1cnc2ccccc2n1	aSyn UTR act -139.2
CCCCOC(=O)Nc1ccc(C(=O)OC)cc1	aSyn UTR act -110
Cc1ccc2c(COC(=O)C34CC5CC(CC(C5)C3)C4)cc(=O)oc2c1	aSyn UTR act -152.3
CCOc1cc(/C=C2\COc3ccccc3C2=O)cc(Br)c1OCC(=O)N(C)C	aSyn UTR act -121
COc1cccc(-c2nc(=S)c3c(o2)CCCC3)c1	aSyn UTR act -117.8
COCC(=O)Nc1ccc(C(C)C)cc1	aSyn UTR act -69
CC(C)(C)c1cc(C(=O)NCc2cc(F)cc3c2OCOC3)n(Cc2ccccc2)n1	aSyn UTR act -109
COc1ccc2c(c1OC)C(=O)N1c3ccccc3SC21 (stereo not given)	aSyn UTR act -142
COc1ccc(C2CC(C)(c3ccc(OC)cc3)Nc3ccccc3N2)cc1 (stereo not given)	aSyn UTR act -192
CCOC(=O)c1ccc(NC(=S)Nc2cccc(N)n2)cc1	aSyn UTR act -146.8

High-throughput results: PubChem, Broad Institute
